The values that follow come from PubChem BioAssay AID504332 (National Center for Advancing Translational Sciences (NCATS), 2011).

In all, about 350,000 compounds went through this assay and about 31,000 (8.9%) were called active. Inconclusive results (about 15%) are left out. The entries come from a sample that favours actives as a whole. Where a call stands in place of a potency, no number is given. A number with no mark means an inactive call. Calls come from the whole dose curve; as a rule, active = well fitted inhibition curve with a large enough effect; inconclusive = small, poorly fitted or top-dose-only effect; inactive = no such curve, though single readings can be large or run the other way.
Potency is the fitted concentration of half-maximal effect.

Histone-lysine N-methyltransferase EHMT2 (Homo sapiens), sequence (Q96KQ7 913-1193 limits assumed): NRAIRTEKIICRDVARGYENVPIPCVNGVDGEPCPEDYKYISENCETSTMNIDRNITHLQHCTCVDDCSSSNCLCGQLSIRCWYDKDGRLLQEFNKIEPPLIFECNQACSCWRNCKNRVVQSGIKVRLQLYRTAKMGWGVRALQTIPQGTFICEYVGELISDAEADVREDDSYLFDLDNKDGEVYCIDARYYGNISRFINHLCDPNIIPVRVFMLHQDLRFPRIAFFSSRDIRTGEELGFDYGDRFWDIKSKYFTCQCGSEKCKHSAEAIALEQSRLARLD

This assay concerns the target Histone-lysine N-methyltransferase EHMT2 (Homo sapiens) (UniProt Q96KQ7). Put plainly: qHTS Assay for Inhibitors of Histone Lysine Methyltransferase G9a. Note: nearly all actives have a fitted effect of over 75% in size. As to conditions: G9a H3K9 monomethylation, AlphaScreen, 2 h; series mostly up to 102 µM. The text has this:
Methylated lysines, on the N-terminal tails of histone proteins serve as epigenetic markers to recruit factors that can then modify local chromatin structure to lead to functional consequences. G9a and other members of the SUV39 family of the SET domain-containing superfamily of histone lysine methyltransferases (HMT) have been identified to specifically methylate Lys9 of histone H3 (H3K9). G9a catalyzes the mono- and di-methylation of H3K9 in mammalian euchromatic regions, where the resulting H3K9me2 is indicative of transcriptional repression. […] The inhibition of G9a will result in transcriptional activation and work synergistically with DNA methyltransferase and histone deacetylase inhibitors, to kill cancer cells. This qHTS assay for identification of G9a inhibitors is a chemiluminescence based AlphaScreen (PerkinElmer). Methylation of biotinylated-histone peptide is measured through specific antibody-based detection, in conjunction with streptavidin-coated donor and anti-IgG antibody-coated acceptor beads. The method is particularly well suited for detection of inhibitors acting by the desired histone peptide competitive mechanism and is applicable to testing other HMTs. Although AlphaScreen has significant advantages with its utility in a variety of epigenetic target assays, the primary screening data provided in this deposition should be used with caution due to the prevalence of screening artifacts. An AlphaScreen counterscreen is highly recommended to be run against any putative actives to eliminate non specific artifacts. Alternatively, one can use other AlphaScreen assays in PubChem to filter out promiscuous hits. Quinn et al. A chemiluminescence-based method for identification of histone lysine methyltransferase inhibitors. Mol Biosyst 6(5): 782-8. 2010. PMID: 20567762 [2] Baell,Holloway. New substructure filters for removal of pan assay interference compounds (PAINS) from screening libraries and for their exclusion in bioassays. J Med Chem. 53(7):2719-40. 2010. PMID: 20131845 NIH Molecular Libraries Probe Production Network [MLPCN] NIH Chemical Genomics Center [NCGC] Structural Genomics Consortium (SGC) NIH Grant: 5U54 MH084681-02
To each well of a 1,536w plate, 2ul of HMT enzyme (final 20nM) were added, using a nanoliter dispenser. The G9a- and GLP-inhibitor BIX-01294 (CID: 25150857) are used as an intraplate control, with a 16-point titration in duplicate. A Kalypsys pin-tool transferred 23nl of library compound solution in DMSO to each well. Following a 15 min incubation of enzyme with compounds at room temperature, 1ul mixture of b-H3K9 peptide substrate (final 500nM) and SAM cofactor (final 20uM) were added. Reactions were allowed to proceed at room temperature for 2 hours. Methylated b-H3K9 peptide product was detected with 0.5 ug/mL rabbit polyclonal anti-monomethyl histone H3K9 antibody (Abcam Inc., Cambridge, MA) and 20 ug/mL each streptavidin-coated donor and anti-rabbit IgG acceptor AlphaScreen beads. Antibody and beads were added in a 1ul dispense, for a final volume of 4ul, and plates were incubated, protected from the light, for 10 min at room temperature. Microplates were then read on an EnVision multilabel plate reader using the 1,536 plate HTS AlphaScreen aperture (excitation time 80 ms, measurement time 240 ms).
Regarding `c1ccc(Cc2nn3c(Cn4cnc5ccccc54)nnc3s2)cc1`, the Potency was 3.16 µM (active). As for `CC(=O)NBr`, the activity, negative = inhibition entry was “inactive”. As to `C[C@@]12CC[C@H]3[C@@H](CC[C@]4(O)C[C@H](O)CC[C@@]34C=O)[C@]1(O)CC[C@@H]2C1=CC(=O)OC1`, the activity, negative = inhibition was 21.4% [at 21.5 µM]. Still for that read-out and setting: the value for `CCN1C[C@@]2(COC)CC[C@H](OC)[C@]34[C@@H]1[C@]1(OCO[C@@]15C[C@@H](OC)C1C[C@H]3[C@H]5[C@@H]1OC)[C@H](O)[C@@H]24` was 26.9% [at 21.5 µM]; that for `COCCNC(=O)CN1C2CCC1CC(O)(c1cccnc1)C2` (stereo not given) was “inactive”. Still for that read-out and setting: to `NCCc1ccc(S(=O)(=O)F)cc1` belongs “inactive”. As for `O=C1NC(=O)N(c2ccccc2)C(=O)/C1=C/c1ccc([N+](=O)[O-])s1`, the Potency is 8.91 µM (active). Same read-out and setting: to `CC(C)c1ccc(-n2c(O)c(/C=N/N3CCOCC3)c(=O)[nH]c2=S)cc1` belongs 50.1 µM (active). Turning to `CSc1nc2ccc(C)cc2c(=O)n1-c1cccnc1`, the activity, negative = inhibition entry was “inactive”. On the same count and under the same terms, the value for `CC(C(=O)Nc1ccc(Cl)cc1Cl)N1CC=C(c2ccccc2)CC1` (stereo not given) was “inactive”. Take `COc1ccccc1CN1CCN(C(=O)Cc2ccccc2)CC1`: the Potency was 17.8 µM (active).

Take `c1cc2c(cc1CCNC1CCCCCC1)OCO2`: the Potency was 8.91 µM (active).

For the molecule `COc1cccc(N2C(=O)NC(=O)/C(=C\c3cn(C)c4ccccc34)C2=O)c1`, the activity, negative = inhibition result is “inactive”. Still for that read-out and setting: to `CCCC(C)n1[nH]c(=O)c2c1NC(=O)CSC2c1ccc(OC)c(OC)c1` (stereo not given) belongs “inactive”. On the same count and under the same terms, to `O=c1[nH]c(=O)n(-c2ccc(F)cc2)c(O)c1C=NCCN1CCCCC1` belongs “inactive”. The same measure, in the same setting: to `CNC(=O)Nc1ccc(C(O)(C(=O)OC)C(F)(F)F)cc1` (stereo not given) belongs “inactive”. As to `COc1ccc(S(=O)(=O)NCc2ccc(C(=O)N3CCC4(CC3)OCCO4)cc2)cc1`, the activity, negative = inhibition result is “inactive”.

For `OC(Cn1c2ccccc2c2ccccc21)C[n+]1ccccc1` (stereo not given), the activity, negative = inhibition entry was “inactive”. On to `COc1cccc(N2C(=O)NC(=O)/C(=C\c3ccc([N+](=O)[O-])s3)C2=O)c1`, for which the Potency is 7.94 µM (active).

As to `CN(C)P(=S)(Nc1ccccc1)C(Cl)(Cl)Cl` (stereo not given), the activity, negative = inhibition result was “inactive”. Still for that read-out and setting: the value for `CCN1C[C@]2(COC)C(O)C[C@H](OC)[C@@]34C5C[C@]6(O)C(OC)C(O)[C@](OC(C)=O)(C5C6OC(=O)c5ccccc5)C(C(OC)C23)C14` (stereo not given in full) was -10.7% [at 2.33 µM]; that for `COC(=O)c1ccc2[se]c(CC3CCCCC3)c(I)c2c1` was “inactive”. In the case of `NC[C@H](O)c1ccc(O)cc1`, the activity, negative = inhibition was 24.2% [at 21.5 µM].

On to `Cc1ccc(-c2nn(CCC#N)cc2C(=O)O)cc1C`, for which the activity, negative = inhibition entry was “inactive”. The same measure, in the same setting: to `CSc1ccc(C(=O)C2CCCN(Cc3ccn[nH]3)C2)cc1` (stereo not given) belongs “inactive”. Same read-out and setting: to `Cc1nn(Cc2ccccc2Cl)c(Cl)c1C(=O)OC(C(=O)NC(N)=O)C(C)C` (stereo not given) belongs “inactive”; to `CN1CCN(/N=C/c2c[nH]c3ccccc23)CC1`, “inactive”; to `CCc1nc2ccccc2c(=O)n1-c1cccc(OC)c1`, “inactive”.

For `CC(=O)Cc1ccc(OC(C)C)cc1`, the activity, negative = inhibition entry was “inactive”. `CC[C@H]1CN2CCc3cc(OC)c(OC)cc3[C@@H]2C[C@@H]1C[C@H]1NCCc2cc(OC)c(OC)cc21`: the activity, negative = inhibition result is “inactive”. Still for that read-out and setting: the value for `CCOP(=O)(OCC)C(NC(=O)NC)C(N)=O` (stereo not given) was “inactive”; that for `CCOC(=O)c1c(-c2ccccc2)oc2ccc(OC(=O)N(C)C)cc12` was 6.28% [at 12.7 µM].

`COC(=O)C1=C(c2cccc(OCc3ccccc3)c2)C[C@@H]2CC[C@H]1N2C(=O)NNCc1ccccc1`: the activity, negative = inhibition was 2.91% [at 2.33 µM]. In the case of `Cc1ccc(-c2cc(C(=O)N3CCC4(CC3)OCCO4)no2)cc1`, the activity, negative = inhibition result is “inactive”. The same measure, in the same setting: to `CCN1c2nc3c(C)cccn3c(=O)c2CC2(C(=O)N(C)C(=O)N(C)C2=O)C1C` (stereo not given) belongs 7.48% [at 12.7 µM]; to `Cc1cccc(OP(=O)(Oc2cccc(C)c2)OC(c2ccccc2)C(F)(F)F)c1` (stereo not given), “inactive”.

For `CCC(=NCCc1ccccc1)c1c(O)n(C2CCCCC2)c(=O)[nH]c1=O`, the activity, negative = inhibition was -19.9% [at 59 µM]. `CC(C)c1ccc(OCC(=O)N2CCCN(C)CC2)cc1`: the activity, negative = inhibition result is “inactive”. For `CCN1C(=O)C(=Cc2c(C)n(CC(=O)NCC3CCCO3)c3ccccc23)C(=O)N(CC)C1=S` (stereo not given), the Potency was 39.8 µM (active). With `CC1CCCCN1Cc1cccnc1` (stereo not given), the Potency is 6.31 µM (active). For the molecule `COc1ccc(-n2c(-c3ccccc3)nc3ccccc3c2=O)cc1`, the activity, negative = inhibition entry is “inactive”. Same read-out and setting: the value for `O=C(c1ccccc1[N+](=O)[O-])N1CCC2(CC1)OCCO2` was “inactive”. Still for that read-out and setting: to `CSC1=NP(=S)(SC)N(C)c2nc3n(c21)CCC3` (stereo not given) belongs “inactive”. `O=C1C2(Cl)C3(Cl)C4(Cl)C(Cl)(Cl)C5(Cl)C3(Cl)C1(Cl)C5(Cl)C24Cl` (stereo not given): the activity, negative = inhibition was -1.92% [at 0.501 µM]. Same read-out and setting: to `N#Cc1ccc(Cn2cc(C(=O)c3ccco3)c3ccccc32)cc1` belongs “inactive”.
